These results are taken from PubChem BioAssay AID720540 (National Center for Advancing Translational Sciences (NCATS), 2013).

Molecules are shown by their SMILES. In all, about 1,300 compounds went through this assay and about 460 (35%) were called active. Not shown: some 39% with an inconclusive outcome. The list shows a part of the results. Values without a mark were called inactive. Calls follow the shape of the dose curve; as a rule, active = well fitted inhibition curve with a large enough effect; inconclusive = small, poorly fitted or top-dose-only effect; inactive = flat fitted curve, though single readings scatter.
Potency is read from the fitted curve at half-maximal effect.

Protein phosphatase EYA2 (Homo sapiens), sequence (O00167 whole entry, looked up): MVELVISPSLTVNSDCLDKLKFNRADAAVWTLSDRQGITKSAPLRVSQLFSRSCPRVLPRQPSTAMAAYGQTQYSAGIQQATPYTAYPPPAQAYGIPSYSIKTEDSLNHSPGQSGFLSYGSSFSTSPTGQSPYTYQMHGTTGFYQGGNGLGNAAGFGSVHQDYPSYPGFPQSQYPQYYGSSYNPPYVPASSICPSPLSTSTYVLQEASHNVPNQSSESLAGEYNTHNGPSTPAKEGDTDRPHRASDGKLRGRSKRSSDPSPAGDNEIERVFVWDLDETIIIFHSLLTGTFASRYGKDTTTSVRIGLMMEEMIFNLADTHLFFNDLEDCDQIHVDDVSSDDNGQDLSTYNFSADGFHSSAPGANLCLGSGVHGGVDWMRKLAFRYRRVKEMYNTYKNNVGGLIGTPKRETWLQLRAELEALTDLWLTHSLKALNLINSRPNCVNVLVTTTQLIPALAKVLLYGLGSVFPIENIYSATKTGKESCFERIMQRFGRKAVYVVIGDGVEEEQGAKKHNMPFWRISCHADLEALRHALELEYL

The assay deals with Protein phosphatase EYA2 (Homo sapiens) (UniProt O00167). The assay can be described thus: qHTS for Inhibitors of the Phosphatase Activity of Eya2: Confirmatory Assay for Cherry-picked Compounds. Also: nearly all actives have a fitted effect of over 65% in size.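 As to activity change, negative = inhibition: 0% = DMSO wells and -100% = EGTA control giving full inhibition.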 The following applies: purified EYA2 phosphatase activity, qHTS confirmation; series mostly up to 46.1 µM; activity change, negative = inhibition: at the top concentration. The method in brief:
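Eya2 (0.2 uM working solution) preincubated 10 min at room temperature with compound in pH 7.5 HEPES buffer with MgCl2, BSA, DTT. OMFP added (50 uM working solution), 10 min more; fluorescence 485/525 nm, normalized to EGTA and DMSO.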
Background: In qHTS, concentration-response curves come from the screen itself.
Take `O=C1/C(=C/C=C/c2ccco2)SC(=S)N1NS(=O)(=O)c1ccccc1`: the Potency is 7.57 µM (active).
The same measure, in the same setting: the result for `O=C(Nc1ccccc1Cl)N1CCN(c2ccc3nnc(-c4ccccc4)n3n2)CC1` reads 6.75 µM (active); that for `N#C/C(=C\C1=C(N2CCOCC2)C(=C\c2ccccc2)/CC1)C(=O)Nc1ccccc1F`, 1.07 µM (active).
Turning to `O=c1cc2ncc(-n3cc([N+](=O)[O-])cn3)cn2[nH]1`, the “activity change, negative = inhibition” value is -10.2%.
Regarding `COc1ccc(-n2nc(C)cc2Nc2ccccc2C(=O)O)cc1`, the Potency is 6.01 µM (active).
On the same count and under the same terms, then `O=c1cc2oc3cc(O)c(O)cc3c(-c3ccccc3[N+](=O)[O-])c-2cc1O`, with 16.9 µM (active); and `COc1ccc2[nH]cc(CCn3ccc(O)c(C/C=C/c4ccccc4)c3=O)c2c1`, with 21.3 µM (active).
Regarding `Cc1cccc2cn[nH]c12`, the “activity change, negative = inhibition” value is -0.6%.
Still for that read-out and setting: then `O=C(Nc1ccc(-c2nc3cccnc3s2)cc1)C1CCCO1` (stereo unspecified), with -24.1%.
Regarding `Cc1cc(C(=O)c2ccccc2)cc(C)c1O`, the Potency is 1.9 µM (active).
On the same count and under the same terms, the result for `Nc1c(N=Nc2ccc([N+](=O)[O-])cc2)c(S(=O)(=O)O)cc2cc(S(=O)(=O)O)c(/C=C/c3ccccc3)c(O)c12` reads 7.57 µM (active); that for `O=C(NN1C(=O)/C(=C/C=C/c2ccco2)SC1=S)c1ccncc1`, 6.01 µM (active); that for `CCCCC(=O)NC(c1ccco1)c1cc(Cl)c2cccnc2c1O` (stereo unspecified), 3.38 µM (active).
Consider `COc1ccccc1NC(=O)c1ccc(NC(=O)Cc2n[nH]c(=O)c3ccccc23)cc1`, for which the “activity change, negative = inhibition” value was -15.9%.
Take `CCN(CC)c1ccc(NC(=S)NC(=O)c2cccs2)cc1`: the Potency was 13.5 µM (active).
The same measure, in the same setting: then `Cc1ccc(C(=O)Oc2ccc(N3C(=O)CCC3=O)c(C)c2)cc1`, with 2.69 µM (active).
Turning to `COc1ccc(NC(=O)CSc2ccc(-c3ccccn3)nn2)cc1OC`, the Potency was 3.79 µM (active).
Regarding `COCCNC(=O)CCC(=O)NNc1nc2ccccc2c2nc(-c3ccccc3)nn12`, the “activity change, negative = inhibition” value is -27%.
Still for that read-out and setting: the result for `Cc1cccc(N2CCN(C(=O)C3COc4ccccc4O3)CC2)c1C` (stereo unspecified) reads -9.42%.
Turning to `COc1ccc(N2CCN(C(c3ccco3)c3sc4nc(C)nn4c3O)CC2)cc1` (stereo unspecified), the “activity change, negative = inhibition” value was -27.1%.
On to `CCc1ccc2oc(-c3ccc(OC)cc3)cc(=Nc3c(C)n(C)n(-c4ccccc4)c3=O)c2c1`, for which the Potency was 16.9 µM (active).
As for `Cc1cc(C)n2nc(C(=O)NC3CCCc4ccccc43)nc2n1` (stereo unspecified), the “activity change, negative = inhibition” value was -9.93%.
As for `COc1cc(NC(=O)c2cccs2)c(OC)cc1NC(=O)CCC(=O)Nc1ccc2ncccc2c1`, the Potency is 1.69 µM (active).
Still for that read-out and setting: the result for `Cc1c(CCO)c(=O)n(-c2ccccc2)n1S(=O)(=O)c1c(Cl)cc(Cl)cc1Cl` reads 3.01 µM (active); that for `COc1ccc(Oc2nc(-c3ccccn3)ncc2OC)cc1`, 19 µM (active).
Regarding `c1ccc(-c2ccc(C3=Nn4c(nnc4-c4cc(-c5ccccc5)n[nH]4)SC3)cc2)cc1`, the “activity change, negative = inhibition” value is -22.5%.
`Cc1ccc2c(/C=C/c3ccc(N(C)C)cc3)c(C)cnc2c1`: the Potency was 8.49 µM (active).
Same read-out and setting: the result for `Cc1c(CC(=O)N[C@@H](C)C(=O)O)c(=O)oc2cc3occ(-c4ccccc4)c3cc12` reads 8.49 µM (active).
As for `Cc1ccc(Nc2nc(-c3cccnc3)nc3ccccc23)cc1`, the “activity change, negative = inhibition” value is -29.8%.
Turning to `Cc1cccc(C)c1OCc1cc(C(=O)N2CCN(c3ccccc3)CC2C)no1` (stereo unspecified), the “activity change, negative = inhibition” value is -11.7%.
Consider `c1ccc2c(c1)nc(Nc1ccc(N3CCCCC3)cc1)c1nncn12`, for which the Potency was 16.9 µM (active).
The same measure, in the same setting: the result for `CNc1ccc(/C=C2\C=Cc3ccccc32)cc1OC` reads 7.57 µM (active); that for `CN(C)c1ccc(C=C2c3ccccc3-c3ccccc32)cc1`, 7.57 µM (active); that for `Cc1ccc(C(=O)N/C(=C\c2ccco2)C(=O)NCCCn2ccnc2)cc1`, 4.26 µM (active).
Consider `CCOc1ccc2nc(N3CCCC(C(=O)N4CCN(CC)CC4)C3)sc2c1` (stereo unspecified), for which the “activity change, negative = inhibition” value was -10%.
As to `Brc1ccc(CSc2ccc3nnc(-c4ccccn4)n3n2)cc1`, the Potency is 19 µM (active).
Same read-out and setting: then `COc1ccccc1CNC(=O)CSc1ccc(-c2ccccn2)nn1`, with 12 µM (active); and `COc1cccc(/C=N/N2C(=O)CSC2=S)c1O`, with 0.478 µM (active); and `Cc1nc(C)c(-c2csc(Nc3ccc(O)c(C(=O)O)c3)n2)s1`, with 19 µM (active).
Take `CCC(C)Nc1nc(-c2ccccn2)nc2ccccc12` (stereo unspecified): the Potency was 8.49 µM (active).
In the case of `CCSc1nnc(-c2ccc(S(=O)(=O)N3CCOCC3)cc2)n1C`, the “activity change, negative = inhibition” value is 2.37%.
Same read-out and setting: then `Oc1ccc(-c2nc3c4c(ncn3n2)-c2ccccc2CC42CCCC2)cc1`, with -18.2%.
As for `Cc1ccc(-n2nnnc2C(=Cc2ccc(N(C)C)cc2)c2nnnn2-c2ccc(C)cc2)cc1`, the “activity change, negative = inhibition” value was -11.3%.
On to `CC(=O)Nc1cc(=O)c2cccnc2[nH]1`, for which the Potency was 15.1 µM (active).
Same read-out and setting: the result for `Cc1ccc(CNC(=O)C2CCN(S(=O)(=O)c3ccc4nc5c(c(C(=O)O)c4c3)CC(C)CC5)CC2)cc1` (stereo unspecified) reads 8.49 µM (active).
In the case of `COc1ccc(C(=O)C2CCCN(C(=O)c3cccc(N(C)C)c3)C2)cc1OC` (stereo unspecified), the “activity change, negative = inhibition” value is -24.1%.
Still for that read-out and setting: the result for `CC1Cc2ccccc2N1C(=O)C1CCCN1S(=O)(=O)c1ccc(Cl)cc1` (stereo unspecified) reads 1.17%.
With `Cc1cc(=O)n2nc(N3CCCC(C(=O)Nc4ccc(C)c(C)c4)C3)sc2n1` (stereo unspecified), the “activity change, negative = inhibition” value was -29.7%.
Still for that read-out and setting: the result for `O=C(CCn1c(=O)oc2ccccc21)NCc1ccc2c(c1)OCO2` reads -2.46%.
As to `CC(C)OCCCNC(=O)c1ccccc1NC(=O)C1=CSCCO1`, the “activity change, negative = inhibition” value was -8.43%.
Consider `O=C1C(NS(=O)(=O)c2cccs2)=C(N2CCN(Cc3ccccc3)CC2)C(=O)c2ccccc21`, for which the Potency was 13.5 µM (active).
In the case of `NC(N)=Nc1nc2cc([N+](=O)[O-])ccc2o1`, the “activity change, negative = inhibition” value is -25%.
On to `N#Cc1c(N)n(-c2cccc(C(=O)O)c2)c2nc3ccccc3nc12`, for which the Potency is 16.9 µM (active).
For `Cc1ccc(OCCSc2nc3ccccc3n2CCC(=O)O)c(C(C)C)c1`, the “activity change, negative = inhibition” value is -23.1%.
`Cc1cc(C)c(C#N)c(Sc2nnnn2-c2ccccc2)n1`: the “activity change, negative = inhibition” value is -3.69%.
For `Cc1cc(NS(=O)(=O)c2ccc(NC(=O)c3cnc(Cl)c(Cl)c3)cc2)nc(C)n1`, the Potency was 2.39 µM (active).
For the molecule `CN(C)c1ccc(C2C=Cc3ccccc32)c2ccccc12` (stereo unspecified), the Potency was 9.53 µM (active).
Turning to `COC(=O)c1cc2c(ccc3ccccc32)oc1=O`, the Potency is 7.57 µM (active).
On the same count and under the same terms, the result for `Oc1c(C(c2ccc(Cl)cc2)N2CCCC2)cc(Cl)c2cccnc12` (stereo unspecified) reads 6.75 µM (active); that for `O=[N+]([O-])c1ccc([N+](=O)[O-])c(Nc2ccc(N3CCOCC3)cc2)c1`, 10.7 µM (active); that for `O=C1/C(=C\c2cccc([N+](=O)[O-])c2O)SC(=S)N1Cc1ccccc1`, 6.75 µM (active).
